Screening results from PubChem.
Pf growth 96h = P. falciparum growth inhibition at 96 hour, primary screen for plastid delayed-death inhibitors; P. falciparum luciferase reporter growth, 96 h; Potency, µM (highest dose often 28.7 µM), for the others: at the highest dose activity change, negative = inhibition, hits mostly inhibitors; hit rate 6.9% among 320,000; AID 504834; note: % is set by controls: 0 for no effect and ±100 for the full control effect
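Two-generation exposure (96 h) targets delayed-death phenotype. Reporter parasites carrying integrated firefly luciferase, in red cells at 2% hematocrit and 0.05% parasitemia final, kept at 37 C, 5% CO2; luminescence loss indicates inhibition.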
HCV inh = blocks hepatitis C virus; AID 651820; hit rate 3.4% among 340,000; Huh7.5.1 HCVcc-Cre infection, luciferase reporter, 44 h; Potency, µM (series often up to 41.8 µM), for inactives: at the top dose activity change, negative = inhibition, hits mostly inhibitors; note: % is set by controls: 0 for no effect and ±100 for the full control effect
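Infectious HCV cell culture screen: compound-treated cells (1,000/well, pre-plated 4 h) are infected with HCVcc-Cre at roughly 0.5 moi and grown 44 h. Infection is quantified by luciferase signal after 15 min substrate incubation at room temperature.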
NS1 function inh = inhibitors of influenza NS1 protein function; hit rate 0.4% among 270,000; AID 2326; Potency, µM (series often up to 46.1 µM), inactives show at the highest dose activity, positive = more growth; calls by dose curve; note: actives are rising curves; nearly all actives have a fitted effect of over 50% in size
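Read-out: OD600 growth recovery of NS1-expressing budding yeast. Cells grown overnight at 30C in -URA glucose medium, washed, resuspended and diluted 1:100 in 2% galactose assay medium, pH 6.0. Same strain lacking NS1 served as positive control.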
SARS PLP yeast = inhibitors of SARS-CoV papain-like protease in yeast; hit rate 0.19% among 330,000; Potency, µM (top dose mostly 32.9 µM), without a hit: at the highest dose activity, positive = growth rescue, most hits filed as activators; AID 485353; S. cerevisiae expressing SARS-CoV PLpro, growth rescue; calls by dose curve; note: 0% is about no effect; nearly all actives have a fitted effect of over 55% in size
AMA1 RON2 block = inhibitors of Plasmodium falciparum AMA1-RON2 interaction | Potency, µM (highest dose often 58.2 µM), for inactives: at the highest dose activity change, negative = inhibition, hits mostly inhibitors | hit rate 0.2% among 360,000 | AlphaScreen AMA1-biotinylated RON2 peptide binding;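 note: 0% = vehicle wells and -100% = peptide control; nearly all actives have a fitted effect of over 45% in size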
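AMA1 (3D7) with his tag at 25 nM final met compounds first, then biotinylated RON2 peptide at 25 nM; detection used donor plus acceptor beads, 10 µg/mL apiece, read by AlphaScreen after 30 min at room temperature.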
Pf growth 48h = P. falciparum growth inhibition at 48 hours (one generation). P. falciparum luciferase growth in erythrocytes, 48 h. Potency, µM (highest dose often 28.7 µM), for the others: at the top dose activity change, negative = inhibition, hits mostly inhibitors. hit rate 5.9% among 310,000; note: % is set by controls: 0 for no effect and ±100 for the full control effect
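Compounds are pin-transferred into medium, infected erythrocytes (2% hematocrit, 0.1% parasitemia final) are added, and plates sit one parasite generation at 37 C in 5% CO2. Detection reagent is then added and luminescence measured.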
Numbers without * were called inactive; i = inactive; ? = inconclusive; / = no result given; ! = not confirmed by another sample; [ ] = dose if it differs, or a comment. A selection: hits, their analogues and other compounds. The true share with any hit is near 12%. Unless noted, calls come from the whole dose curve; as a rule, active = well fitted curve in the direction sought with a large enough effect; inconclusive = small, poorly fitted or top-dose-only effect, or another doubt; inactive = no such curve, though single readings can be large; an effect the other way counts as inactive or inconclusive. Potency is the fitted concentration of half-maximal effect.

SMILES	Pf growth 96h	HCV inh	NS1 function inh	SARS PLP yeast	AMA1 RON2 block	Pf growth 48h
Cc1nc(C#N)c(N/N=C/c2c(F)cccc2Cl)o1	30%	1%[8.37 µM]	-33%	11µM*	108%	68%
COc1cccc(Nc2nnc(SCc3cc([N+](=O)[O-])cc4c3OCOC4)s2)c1	-3%[5.75 µM]	11µM*	14%	?	-7%	-20%
C=CCc1cccc(/C=C/c2cc(=O)c3ccccc3[nH]2)c1O	0%	8%	9%	?	-2%	0.13µM*
CC(C)C(C(=O)Nc1ccc2c(c1)OCCOCCOCCOCCO2)N1C(=O)c2ccccc2C1=O (configuration not stated)	-13%	9%	/	-5%	-7%	-10%
Cc1cc(C(=O)NNC(=O)c2cccs2)c(C)o1	-1%	17%	/	-1%	9%	32%
CCN(CC)c1ccc(NC(=O)CN2CCN(CC(=O)Nc3ccccc3F)CC2)cc1	28%	12%	1%	25%	-12%	12µM*
COc1cccc(CNCc2cccc(OC)c2O)c1O	/	11%	/	/	63%	/
COc1ccc(/C(N)=N/OC(=O)C2CCCCC2)cc1	200%	-1%	15%	0%	-5%	186%
Cc1ccc(S(=O)(=O)N2CCN(C(=O)COC(=O)c3cnc(C)cn3)CC2)c(C)c1	0%	11%[8.37 µM]	/	0%	1%	18%
O=C(COC(=O)c1ccc([N+](=O)[O-])o1)Nc1nc2ccccc2s1	-2%	10µM*	-29%	-5%	-8%	-24%
O=C(CSC(=S)N1CCCC1)NCC(=O)Nc1ccc(F)c(F)c1	-4%	/	4%	0%	-10%	27%
CCCNC(=O)c1nc(C)n(-c2cc(Cl)ccc2Cl)n1	-1%	13%	/	2%	1%	-30%
CN(C)S(=O)(=O)Oc1ccc(C(=O)Nc2cccc(C(F)(F)F)c2)cc1	1.7µM*	11µM*	/	3%	0%	?
CCOCCCn1c(=NC(=O)c2cccs2)c(C#N)cc2c(=O)n3cccc(C)c3nc21	-7%	?	1%	0%	3%	1.9µM*
Cc1cc(C(=O)COc2cccc(-n3cnnn3)c2)c(C)n1-c1ccccc1	-4%	1µM*	-11%	-10%	-14%	?
CC(=O)n1cc(N(C(=O)CCl)c2ccc([N+](=O)[O-])cc2)c2ccccc21	?	7.1µM*	-6%	-2%	-2%	3.7µM*
CCCNNC(=O)C(O)(c1ccccc1)c1ccccc1	10µM*	1%	4%	23%	13%[11.6 µM]	-1%
CC12CC3CC(C)(C1)CC(N)(C3)C2	6.7µM*!	20%	-1%	4%	0%	?
CCN(CC)Cc1c(NC(=O)c2ccccc2)sc(C)c1C	42%	-7%	/	1%	6%	30%
CN(Cc1nc2ccccc2c(=O)[nH]1)C(=O)C1CC(=O)N(c2cccc3ccccc23)C1 (configuration not stated)	/	9%	/	4%	26%	/
Clc1ccccc1N1CCN(Cc2c[nH]c3ccccc23)CC1	/	-15%	/	/	-20%	/
COc1cccc(NC(=O)N2CCCC2C(=O)NC2CCCC2)c1 (configuration not stated)	-13%	10%	0%	-1%	14%	25%
CCC(=O)Nc1ccc2c(c1)C(=O)c1ccccc1C2=O	256%	?	-80%	-29%	-18%	342%
COc1ccnc(N=CNOCc2cccc(C(F)(F)F)c2)c1C#N	15µM*	9%	-5%	-2%	3%	8%
COc1cc(C(=O)NCC(=O)N2CCN(S(=O)(=O)c3ccccc3C(F)(F)F)CC2)cc(OC)c1OC	/	1%	/	4%	-5%	/
SMILES	Pf growth 96h	HCV inh	NS1 function inh	SARS PLP yeast	AMA1 RON2 block	Pf growth 48h
CN(C(=O)c1ccccc1Cl)C1CCCCC1	/	13%	4%	6%	-3%	-6%
O=C(CCCCCCCC(=O)N1CCCC1)N1CCCC1	/	-2%	/	/	8%	/
CCOC(=O)C1CCN(C2CCN(C(=O)c3oc4c(C)c(C)ccc4c3C)CC2)CC1	-15%	-14%	3%	25%	3%	13µM*
Cc1cccc(-c2nnc(SCc3cc(=O)[nH]c4ccccc34)n2C)c1	?	11%	8%	3%	19%	13µM*
CCOc1ccc(C(=O)Nc2ccc(S(=O)(=O)Nc3nccc(C)n3)cc2)cc1OCC	8.3µM*	10%	7%	4%	3%	-27%
COc1cccc2[nH]c3c(=O)n(CCCN4CCOCC4)cnc3c12	16%	1%	0%	0%	5%	9%
Cc1ccc(C(=O)c2cc3c(cc2N)OCCO3)cc1	-26%	12%	-3%	2%	?	5%
C=CCNC(=O)c1oc2ccc(S(=O)(=O)N3CCCCC3)cc2c1C	?	2%	-23%	2%	0%	-22%
COCC1CCCN(C(=O)c2cc(COc3ccc4ncccc4c3)on2)C1 (configuration not stated)	?	1µM*	9%	0%	16%	-19%
COc1cccc(CN2CCNC(=O)C2CC(=O)NCC(C)(C)N2CCOCC2)c1OC (configuration not stated)	10µM*	-13%	0%	2%	24%	3%
CC(/C=N/NC(=O)c1nnn(-c2nonc2N)c1CN1CCCCC1)c1ccccc1 (configuration not stated)	/	-28%	/	/	102%	/
Cc1ccc2c(CC(=O)N3CCN(c4ccccc4)CC3)coc2c1	62%	-9%	/	0%	-21%	28%
Cc1cc(NC(=O)CSc2ccc(-c3nc4cc(C)c(C)cc4[nH]3)cn2)no1	34%	-6%	?	-4%	9%	3.3µM*
CC1(C)CC2CC(C)(CN2C(=O)c2cc(-c3ccc(O)cc3)on2)C1 (configuration not stated)	13%	-7%	-23%	-10%	4%	-6%
Cc1ccc(NC(=S)c2nc3ccccc3s2)cc1	87%	-21%	-8%	-3%	10µM*	101%
COc1ccc(CCNC(=O)C2CC(=O)N(C3CCCCCCC3)C2)cc1OC (configuration not stated)	?	23%	-2%	3%	1%	?
